{"source": "paper PMC4552634", "about": "“A New Set of Chemical Starting Points with Plasmodium falciparum Transmission-Blocking Potential for Antimalarial Drug Discovery” (PLoS ONE, 2015)", "note": "The whole screen tested about 13,000 compounds, of which about 3,200 (25%) showed an effect of 50% or more. The list shows a part of the results.", "data": [{"test_system": "P. falciparum stage V gametocytes", "design": "BacTiter-Glo ATP luminescence viability of purified stage V gametocytes in 384-well plates, per cent inhibition versus DMSO", "conditions": "48 h, 5 µM; inhibitor", "units": {"% Inhibition": "%"}, "values": [{"compound": "CCCCCc1cc(O)c2c(c1)OC(C)(C)C=C2C1=CCN(Cc2ccsc2)CC1", "note": "[TCMDC-131400]", "% Inhibition": -46.98}, {"compound": "COc1cccc(-c2ccc3c(-c4cccc(S(C)(=O)=O)c4)cnc(N)c3c2)c1", "note": "[TCMDC-134495]", "% Inhibition": 30.55}, {"compound": "COc1ccc2c(c1)ncn2-c1cc(OCc2ccncc2Br)c(C(N)=O)s1", "note": "[TCMDC-138876]", "% Inhibition": 39.96}, {"compound": "COc1ccc(-c2cccc(NC(=O)c3cccc(C#N)c3)c2)cc1CN(C)CCO", "note": "[TCMDC-132625]", "% Inhibition": 94.55}, {"compound": "NC(=O)CNC(=O)CCCN=C(N)N", "note": "[TCMDC-131667]", "% Inhibition": 20.86}, {"compound": "O=C(/C=C/c1ccsc1)N1CCC(CCN2CCC(c3c[nH]c4ccccc34)CC2)CC1", "note": "[TCMDC-140263]", "% Inhibition": 102.1}, {"compound": "Cc1cc(NCCC(=O)Nc2ccccc2)nc(NCc2ccccc2C)n1", "note": "[TCMDC-134901]", "% Inhibition": 2.536}, {"compound": "Cc1cc2nc(-c3ccc(C(=O)NCc4ccc(Cl)c(Cl)c4)cc3)[nH]c2cc1C", "note": "[TCMDC-140430]", "% Inhibition": 14.5}, {"compound": "O=C(/C=C/c1ccc(C(F)(F)F)cc1)NCCCCCN1CCN(C(=O)Nc2ccc(F)c(Cl)c2)CC1", "note": "[TCMDC-136096]", "% Inhibition": 8.329}, {"compound": "COc1c(C2CCN(CCCCNC(=O)C=Cc3ccccc3C(F)(F)F)CC2)ccc2c1CCCC2", "note": "[TCMDC-135279]", "% Inhibition": 85.89}, {"compound": "Oc1cccc2c1CC(NCc1ccccc1)CC2", "note": "(stereo not drawn) [TCMDC-137987]", "% Inhibition": 8.096}, {"compound": "CC1(C)N=C(N)N=C(N)N1c1cccc(C(F)(F)F)c1", "note": "[TCMDC-124504]", "% Inhibition": -28.24}, {"compound": "COc1ccc(Nc2nccc(NCCNC(=O)Nc3cc(C)ccc3C)n2)cc1", "note": "[TCMDC-133644]", "% Inhibition": -56.14}, {"compound": "Cc1c(F)cc(C(=O)NC2CC2)cc1-c1ccc2c(c1)c(C)nn2S(=O)(=O)c1cccs1", "note": "[TCMDC-135260]", "% Inhibition": 59.41}, {"compound": "CN1CC[C@@H](Oc2cc(NC(=O)Nc3ccccc3Br)ccc2Cl)C1", "note": "[TCMDC-136144]", "% Inhibition": 79.19}, {"compound": "Cc1ccc2c(N/N=C/c3ccccc3[N+](=O)[O-])cc(C)nc2c1", "note": "[TCMDC-142071]", "% Inhibition": 26.69}, {"compound": "Cc1cccc2nc(-c3ccc(-c4cccc(CN5CCN(CCN6CCOCC6)CC5)c4)s3)[nH]c12.O=C(O)C(F)(F)F", "note": "[TCMDC-133925]", "% Inhibition": 7.217}, {"compound": "COc1ccc(-c2cncc(-c3ccc(OC)c(OC)c3)n2)cc1OC", "note": "[TCMDC-138247]", "% Inhibition": 25.57}, {"compound": "CN(Cc1ccc(-c2ccc(C(F)(F)F)cc2)cc1)C(=O)Cn1c(CCc2cccc(F)c2F)nc(=O)c2ccc(N3CCN(CCN4CCCCC4)CC3)nc21", "note": "[TCMDC-136511]", "% Inhibition": 109.8}, {"compound": "O=C(/C=C/c1ccc(Cl)c(Cl)c1)N1CCC(CN2CCC(Cc3c[nH]c4ccccc34)CC2)CC1", "note": "[TCMDC-140143]", "% Inhibition": -20.89}, {"compound": "O=C(/C=C/c1ccc(Cl)cc1)NCCCCCN1CCCC(C(=O)Nc2ccc(F)c(Cl)c2)C1", "note": "(stereo not drawn) [TCMDC-136113]", "% Inhibition": 4.941}, {"compound": "O=C(C=Cc1ccc(Cl)c(Cl)c1)NCCCCCN1CCC(CCCNC(=O)/C=C/c2ccccc2)CC1", "note": "[TCMDC-139571]", "% Inhibition": -9.203}, {"compound": "COc1ccc2nc(C)cc(NN=Cc3cccc(F)c3)c2c1", "note": "[TCMDC-142084]", "% Inhibition": 32.42}, {"compound": "CC(C(=O)NC1CCN(c2ccnc(Nc3ccc(F)cc3)n2)C1)c1ccc(Cl)cc1", "note": "(stereo not drawn) [TCMDC-133596]", "% Inhibition": 19.11}, {"compound": "CC(C)NCc1ccc(-c2ccc(NC(=O)c3ccc(C#N)cc3)cc2)cc1", "note": "[TCMDC-132589]", "% Inhibition": 83.96}, {"compound": "CC(=O)NC1=NC(C)(C)N(OCCCOc2ccc(Cl)c(Cl)c2)C(NC(C)=O)=N1", "note": "[TCMDC-131742]", "% Inhibition": 2.376}, {"compound": "Cc1[nH]c(C)c(-c2ccc(-c3ccc(OC(F)(F)F)cc3)cc2)c(=O)c1Br", "note": "[TCMDC-134726]", "% Inhibition": 85.61}, {"compound": "Cc1ccc(O)c(Nc2c3c(c(C#N)c4nc5ccccc5n24)CCC3)c1", "note": "[TCMDC-124227]", "% Inhibition": 16.2}, {"compound": "O=C(COc1ccccc1)N(Cc1ccc(-c2ccc(CNC3Cc4ccccc4C3)cc2)cc1)C1CCNCC1", "note": "[TCMDC-141450]", "% Inhibition": 110}, {"compound": "COCCOCCOCCn1ccc2c3c(N)nc(N)nc3ccc21", "note": "[TCMDC-137974]", "% Inhibition": 22.53}, {"compound": "CCOc1cc(C)ccc1C1CCN(CCCCNC(=O)c2ccc(-c3ccc(Cl)cn3)cc2)CC1", "note": "[TCMDC-138562]", "% Inhibition": -60.76}, {"compound": "Cc1cccc(CNc2nc(C)cc(N[C@@H](CC(C)C)C(=O)NCCOc3ccccc3)n2)c1", "note": "[TCMDC-134892]", "% Inhibition": -42.27}, {"compound": "CCOCn1c(-c2ccccc2)cc2c3c(N)nc(N)nc3ccc21", "note": "[TCMDC-137979]", "% Inhibition": 108.5}, {"compound": "CCS(=O)(=O)c1ccc(OC)c(Nc2nccc(-c3c(-c4cccc(NC(=O)c5c(F)cccc5F)c4)nn4ncccc34)n2)c1", "note": "[TCMDC-135682]", "% Inhibition": 81.78}, {"compound": "CO/C(=C\\C=C\\c1cc2cc(Cl)c(Cl)cc2[nH]1)C(=O)NCCCN1CCN(c2ccncc2)CC1", "note": "[TCMDC-139184]", "% Inhibition": 16.21}, {"compound": "CN1CCCc2ccc(NC(=O)Nc3ccc(-c4ccccc4)cc3)cc2C1", "note": "[TCMDC-133730]", "% Inhibition": -3.95}, {"compound": "O=C(NCCCCN1CCC(c2cccc3ccccc23)CC1)c1ccc(-c2ccc(C(F)(F)F)cn2)cc1", "note": "[TCMDC-138570]", "% Inhibition": -25.01}, {"compound": "COc1cc2nccc(Nc3ccc4c(cnn4Cc4cccc(F)c4)c3)c2cc1OC.Cl", "note": "[TCMDC-138105]", "% Inhibition": -72.46}, {"compound": "Cc1cc(F)ccc1-c1nc(NCCCN2CCCC2=O)nc2c1ccc(=O)n2-c1c(F)cccc1F", "note": "[TCMDC-141433]", "% Inhibition": -74.9}, {"compound": "CC(C)C[C@H](NC(=O)c1cc2ccccc2s1)C(=O)N[C@H]1CCN(Cc2ccc(OCCCN(C)C)c(Cl)c2)C1", "note": "[TCMDC-140291]", "% Inhibition": 44.54}, {"compound": "O=C(/C=C/c1ccc(Cl)c(Cl)c1)NCCCCCN1CCC(NC(=O)Nc2ccc(F)c(F)c2)CC1", "note": "[TCMDC-135714]", "% Inhibition": -48.39}, {"compound": "COc1ccc2nccc(N3CCC(NCCNS(=O)(=O)c4ccc5c(c4)NC(=O)CS5)C3)c2n1", "note": "(stereo not drawn) [TCMDC-134527]", "% Inhibition": -17.46}, {"compound": "O=C(NCCNc1ccnc(Nc2ccc(F)cc2)n1)c1cc2ccccc2s1", "note": "[TCMDC-133637]", "% Inhibition": -20.49}, {"compound": "COc1ccc2c(c1C1CCN(CCCCNC(=O)c3ccc(NC(=O)c4ccc(Cl)cc4)cc3)CC1)CCCC2", "note": "[TCMDC-138553]", "% Inhibition": 46.07}, {"compound": "O=C(Nc1cccc(C(F)(F)F)c1)NC1CCN(c2ccnc3ccccc23)C1", "note": "(stereo not drawn) [TCMDC-133579]", "% Inhibition": -23.57}, {"compound": "Cc1csc(NC(=O)c2cn(-c3ccccc3)nc2-c2cccs2)n1", "note": "[TCMDC-124531]", "% Inhibition": 15.91}, {"compound": "O=C(NCc1ccccc1)c1ncn(CCCN2CCC(N3CCCC3)CC2)c1-c1ccc(Cl)c(Cl)c1", "note": "[TCMDC-135228]", "% Inhibition": 91.41}, {"compound": "CCCc1cc(=O)[nH]c(-n2nc(C)cc2NC(=O)C(CC)c2ccccc2)n1", "note": "(centres unmarked) [TCMDC-124941]", "% Inhibition": 11.79}, {"compound": "N#Cc1cccc(NC(=O)Nc2cccc(-c3cccc(-c4nc5ccc(C(F)(F)F)cc5[nH]4)c3)c2)c1", "note": "[TCMDC-133195]", "% Inhibition": -34.96}, {"compound": "O=C(NC1CCCCN(Cc2ccccc2O)C1)c1cccc(Cl)c1", "note": "(centres unmarked) [TCMDC-141745]", "% Inhibition": 70.72}, {"compound": "O=C(Nc1cc(C(F)(F)F)cc(C(F)(F)F)c1)Nc1cc(C(F)(F)F)cc(C(F)(F)F)c1", "note": "[TCMDC-123956]", "% Inhibition": -66.5}, {"compound": "COc1ccc(NC(=O)Nc2cc(C)nc3cccnc23)cc1Cn1ccnc1", "note": "[TCMDC-140647]", "% Inhibition": -24.24}, {"compound": "Cc1cc(Nc2ccc(C)c(C)c2)n2nc(C)nc2n1", "note": "[TCMDC-124418]", "% Inhibition": 9.818}, {"compound": "CCCNCc1ccc(-c2ccc(CN(CCOC)C(=O)CCC(=O)c3ccc(OC)c(F)c3)cc2)nc1", "note": "[TCMDC-141537]", "% Inhibition": 97.99}, {"compound": "COc1cc(CNCCCNc2cc(=O)c3ccccc3[nH]2)c2c(c1)C(C)CN2C(=O)OC(C)(C)C", "note": "(centres unmarked) [TCMDC-140390]", "% Inhibition": -23.23}, {"compound": "CN(C)CCCN1CCN(C(=O)c2cc3cc(-c4ccccc4)ccc3n2S(=O)(=O)c2ccccc2)CC1", "note": "[TCMDC-139103]", "% Inhibition": 17.27}, {"compound": "COc1ccc(Cl)cc1N1CCN(CCCNC(=O)c2ccc(-c3nc4ccc(C(F)(F)F)cc4[nH]3)c(C)c2)CC1", "note": "[TCMDC-140121]", "% Inhibition": -20.72}, {"compound": "Cc1cc(NCCc2ccccc2)nc(/N=C(\\N)Nc2cccc(F)c2)n1", "note": "[TCMDC-138373]", "% Inhibition": 55.97}, {"compound": "CCc1ccc(NC(=O)c2ccc(CN3CCCN(Cc4cccc(O)c4)CC3)cc2)cc1", "note": "[TCMDC-136439]", "% Inhibition": -0.6993}, {"compound": "CCCNC(=O)c1cncc(-c2ccc(CNC(CC)c3ccccc3)cc2)c1", "note": "(centres unmarked) [TCMDC-134238]", "% Inhibition": -1.576}, {"compound": "Cc1cc(-c2ccc(NC(=O)N3CCc4cc(Br)c(N5CCN(C)CC5)cc43)cc2)ccc1C#N", "note": "[TCMDC-139293]", "% Inhibition": -18.89}, {"compound": "CC1CN=C(c2ccc(NC(=O)Nc3ccc(C4=NCC(C)N4)cc3)cc2)N1", "note": "(stereo not drawn) [TCMDC-137210]", "% Inhibition": -10.63}]}]}
